The results in this text go back to PubChem BioAssay (NCATS).

Records with an inconclusive call do not appear. Active and inactive are the calls of the source. Unless noted, calls follow the shape of the full dose curve.

The nature of test [1]: Primary qHTS for inhibitors of SARS-S pseudo-typed particle cell entry (AID 1479145). Also: nearly all actives have a fitted effect of over 45% in size. As to activity change, negative = inhibition: % is scaled to controls: 0 for no effect and ±100 for the full control effect. The note with it: SARS-S pseudotyped particle cell entry, luciferase reporter; series mostly up to 57.1 µM. On the technique in general: qHTS replaces the single test concentration by a dilution series.
Test [2] is described as follows: Primary qHTS for Huh7 cytotoxicity: counterscreen for inhibitors of MERS-S pseudotyped particle cell entry (AID 1479147). The note with it: cell viability read-out; series mostly up to 57.1 µM.
Test [3] in a line: Primary qHTS for inhibitors of MERS-S pseudo-typed particle cell entry (AID 1479149). Also: nearly all actives have a fitted effect of over 60% in size. As to activity change, negative = inhibition: % is scaled to controls: 0 for no effect and ±100 for the full control effect. The note with it: MERS-S pseudotyped particle entry, luciferase; series mostly up to 57.1 µM.
Test [4] in a line: Primary qHTS for Vero E6 cytotoxicity: counterscreen for inhibitors of SARS-S pseudo-typed particle cell entry (AID 1479150). The settings on record: cell viability; series mostly up to 57.1 µM.
Test [5] in a line: Cytotoxicity counterscreen for inhibitors of SARS-CoV-2 cell entry (AID 1645845). Also: nearly all actives have a fitted effect of over 50% in size. The settings on record: cell viability (SARS-CoV-2 entry assay cells); series mostly up to 57.1 µM. The essentials: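 48 h compound treatment (after 1 h preincubation), HEK293-ACE2 cells, 37 C/5% CO2; ATP luminescence endpoint; normalized to cell wells and media blanks.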
For orientation: A counterscreen serves to expose hits that act by an unwanted route or on another target.

The nature of test [6]: Primary qHTS to identify inhibitors of SARS-CoV-2 cell entry (AID 1645846). Also: nearly all actives have a fitted effect of over 45% in size. The settings on record: SARS-CoV-2 pseudovirus cell entry assay, luminescence; activity change, negative = inhibition: at 57.1 µM (top of the series) unless noted. The essentials:
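Inhibition of spike-mediated entry was scored in human ACE2-transfected Expi293F cells. Particles were MLV-pseudotyped with Wuhan-Hu-1 S carrying a 19-aa C-terminal deletion; signal was luciferase after two days, scaled between spike PP and fusion-protein-free PP.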

Test [7] addresses Glutathione peroxidase 1 (Homo sapiens) (UniProt P07203). The experiment in a line: Primary qHTS Assay for Inhibitors of Recombinant Selenoprotein Glutathione Peroxidase 1 (GPX1) (AID 1845191; active = well fitted inhibition curve with a large enough effect; also: % is scaled to controls: 0 for no effect and ±100 for the full control effect; nearly all actives have a fitted effect of over 65% in size). The settings on record: recombinant GPX1, GR-coupled NADPH fluorescence, 15 min; series mostly up to 48.8 µM. In a few lines: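 10 nM GPX1 + cpd, 30 min RT; start w/ 1 mM GSH, 0.5 mM cumene hydroperoxide, 0.5 mM NADPH, 100 nM GR, 0.01% BSA; buffer 50 mM Tris-HCl pH 7.5, 2 mM EDTA, 150 mM NaCl; Fl 340/450, 0 & 15 min.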

Test [8] deals with Phospholipid hydroperoxide glutathione peroxidase GPX4 (Homo sapiens) (UniProt P36969). Briefly: Primary qHTS Assay for Inhibitors of Recombinant Selenoprotein Glutathione Peroxidase 4 (GPX4) (AID 1845192; active = well fitted inhibition curve with a large enough effect; also: % is scaled to controls: 0 for no effect and ±100 for the full control effect; nearly all actives have a fitted effect of over 65% in size). The settings on record: recombinant GPX4, GR-coupled NADPH fluorescence, 15 min; series mostly up to 50 µM. The essentials:
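NADPH consumption, followed by fluorescence at 340/450 nm between 0 and 15 min, reports GPX4 activity via coupled glutathione reductase (100 nM). Enzyme 200 nM was pre-exposed to compound 30 min; 0.5 mM cumene hydroperoxide and 1 mM GSH served as substrates.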

Sequence of Phospholipid hydroperoxide glutathione peroxidase GPX4 (Homo sapiens) (P36969 whole entry, looked up): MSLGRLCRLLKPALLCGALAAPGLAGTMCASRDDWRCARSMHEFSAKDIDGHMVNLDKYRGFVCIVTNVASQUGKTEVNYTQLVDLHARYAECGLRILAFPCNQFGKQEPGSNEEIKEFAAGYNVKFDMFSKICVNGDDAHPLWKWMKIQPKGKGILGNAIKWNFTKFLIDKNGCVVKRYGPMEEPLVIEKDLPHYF
Sequence of Glutathione peroxidase 1 (Homo sapiens) (P07203 whole entry, looked up): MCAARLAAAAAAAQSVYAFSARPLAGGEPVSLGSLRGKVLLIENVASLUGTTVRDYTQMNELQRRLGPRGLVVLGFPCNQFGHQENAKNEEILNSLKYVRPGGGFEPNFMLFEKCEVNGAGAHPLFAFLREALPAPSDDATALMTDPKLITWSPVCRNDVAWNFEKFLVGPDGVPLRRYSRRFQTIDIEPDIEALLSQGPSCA

On to `CC[C@H]1[C@@H](O)[C@@H]2[C@H](CC[C@]3(C)[C@@H]([C@H](C)CCC(=O)O)CC[C@@H]23)[C@@]2(C)CC[C@@H](O)C[C@@H]12`, for which the Potency result in test [1], in test [2], in test [3], in test [4] and in test [5] was “inactive” throughout. Further, the activity change, negative = inhibition in test [6] is -6.18%.

For the molecule `COC1(O[C@H]2CC[C@H]3[C@@H]4CC[C@H]5C[C@@H]6S[C@@H]6C[C@]5(C)[C@H]4CC[C@]23C)CCCC1`, the Potency entry in test [1], in test [2], in test [3], in test [4], in test [5] and in test [6] was “inactive” throughout. Also, the Potency entry in test [7] and in test [8] was “inactive” throughout.

`Cc1cc(N2CCN([C@@H]3CN[C@H](C(=O)N4CCSC4)C3)CC2)n(-c2ccccc2)n1`: the Potency entry in test [1], in test [2], in test [3], in test [4] and in test [5] was “inactive” in each case. Moreover, in test [6], the activity change, negative = inhibition is -20%.

In the case of `NC(N)=NCCC[C@@H](N)C(=O)N[C@@H](CCCN=C(N)N)C(=O)N1CCC[C@H]1C(=O)N1C[C@H](O)C[C@H]1C(=O)NCC(=O)N[C@@H](Cc1cccs1)C(=O)N[C@@H](CO)C(=O)N1Cc2ccccc2C[C@@H]1C(=O)N1[C@H](C(=O)N[C@@H](CCCN=C(N)N)C(=O)O)C[C@@H]2CCCC[C@@H]21`, the Potency result in test [1], in test [2], in test [3], in test [4], in test [5] and in test [6] was “inactive” throughout.

As for `C=C(C)C1CC=C(C)CC1` (configuration not stated), the Potency result in test [1], in test [2], in test [3], in test [4] and in test [5] was “inactive” in each case. Besides, the activity change, negative = inhibition in test [6] was -21.4% [at 114 µM].

Turning to `CCC(=O)O[C@]1(C(=O)COC(C)=O)CC[C@H]2[C@@H]3C[C@H](C)C4=CC(=O)C=C[C@]4(C)[C@H]3[C@@H](O)C[C@@]21C`, the Potency result in test [1], in test [2], in test [3], in test [4] and in test [5] was “inactive” each time. The activity change, negative = inhibition in test [6] was -17.7%.

As to `CCCCCCCCCCCCCCCC(=O)OC1C(SC)OC(C(NC(=O)C2CC(CCC)CN2C)C(C)Cl)C(O)C1O` (configuration not stated), the Potency result in test [1], in test [2], in test [3], in test [4] and in test [5] was “inactive” in each case. Besides, the activity change, negative = inhibition in test [6] is -14%.

For `CCN(C)C(C)C(O)c1ccccc1` (configuration not stated), the Potency result in test [1], in test [2], in test [3], in test [4], in test [5] and in test [8] was “inactive” in each case. Besides, the activity change, negative = inhibition in test [6] was -6%.

As for `O=C([O-])C[O-].[Pt+2]`, the Potency entry in test [1], in test [2], in test [3], in test [4], in test [5] and in test [6] was “inactive” each time. The activity change, negative = inhibition in test [6] is -22.9% [at 27.1 µM].

Consider `CC(/C=C1\SC(=S)N(CC(=O)O)C1=O)=C\c1ccccc1`, for which the Potency result in test [1], in test [2], in test [3], in test [4], in test [5] and in test [6] was “inactive” each time.

As for `C=C1CC[C@H](O)C/C1=C\C=C1/CCC[C@]2(C)[C@@H]([C@H](C)CC[C@H](O)C(C)(C)O)CC[C@@H]12`, the Potency result in test [1], in test [2], in test [3], in test [4] and in test [5] was “inactive” in each case. The activity change, negative = inhibition in test [6] is -14.2%.

On to `OC[C@@H](O)C(O)[C@H](O)CO`, for which the Potency result in test [1], in test [2], in test [3], in test [4] and in test [5] was “inactive” each time. Besides, in test [6], the activity change, negative = inhibition turned out to be 2.94%.

Regarding `CCOC(=O)O[C@]1(C(=O)COC(=O)CC)CC[C@H]2[C@@H]3CCC4=CC(=O)C=C[C@]4(C)[C@H]3[C@@H](O)C[C@@]21C`, the Potency entry in test [1], in test [2], in test [3], in test [4], in test [5] and in test [6] was “inactive” throughout.

Turning to `C1CNCCN1`, the Potency entry in test [1], in test [2], in test [3], in test [4] and in test [5] was “inactive” in each case. Further, the activity change, negative = inhibition in test [6] is 2.96% [at 114 µM].

As to `CC[N+]1(C)C2CC(OC(=O)[C@H](CO)c3ccccc3)CC1[C@@H]1O[C@H]21` (some centres not stated), the Potency entry in test [1], in test [2], in test [3], in test [4], in test [5] and in test [7] was “inactive” in each case. The Potency result in test [8] is “inactive”. Further, the activity change, negative = inhibition in test [6] is -33.5%.

For the molecule `COc1cc(O)c(C(=O)Nc2nc(C(=O)NCCN(C(C)C)C(C)C)cs2)cc1OC`, the Potency entry in test [1], in test [2], in test [3], in test [4] and in test [5] was “inactive” each time. Further, the activity change, negative = inhibition in test [6] is -17.9%.
